Bioassay records (PubChem BioAssay)
Shown are actives, neighbours in structure and some others; about 2.9% of the full set was active somewhere.
Peg3 promoter – reduces Peg3 promoter-driven luciferase expression in HeLa; HeLa PEG-Prom luciferase reporter, luminescence, overnight; hit rate 1.7% among 360,000; inhibition, % at 20 µM;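 active = inhibition of at least 50% at 20 µM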
MITF TRPM1 inh – inhibitors of MITF-driven TRPM1 promoter in melanoma cells. inhibition, % at 12.5 µM. SK-MEL-5 TRPM1 promoter luciferase, 24 h. hit rate 0.83% among 330,000. AID 488899;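 active = mean inhibition across replicates of 60% or more, whatever share of single replicates reaches that level; inconclusive = some that reach 60%, reason not given; inactive = mean inhibition across replicates below 60%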
CF NFkB inh – inhibitors of cystic fibrosis induced NF-kB. inhibition, % at 5 µM. AID 588850. hit rate 0.86% among 360,000. KKLEB NF-kB-GFP reporter, PAF-induced, GFP fluorescence overnight;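 active = at least 50% inhibition at 5 µM, scaled per plate between neutral and stimulator controls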;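 also: PAF is a Pseudomonas aeruginosa culture filtrate used as stimulus; plate controls were PAF-stimulated DMSO wells for no effect and unstimulated DMSO wells for full effect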
EBV LMP1 NFkB – reduces LMP1-driven NF-kappaB luciferase signal; LMP1-induced NF-kappaB luciferase reporter cells, luminescence; hit rate 0.69% among 350,000; inhibition, % at 12.5 µM; in the data active = inhibition above about 41%; inconclusive = no clear call, values can overlap the other calls;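 also: 0% = neutral control wells and 100% = reference inhibitor control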
KKLEB cytotox – counter-screen for CF NF-kB inhibitors: cytotoxicity; KKLEB CF airway cells viability, ATPlite luminescence, overnight; active compounds read low; cells stimulated with P. aeruginosa culture filtrate; activity change (cytotoxicity), % at 5 µM; hit rate 0.36% among 360,000; AID 602141;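 active = corrected activity change at or below -50% at 5 µM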
Shn3 3UTR inh – inhibitors of Schnurri-3 3'UTR reporter in osteoblasts; Clone20 osteoblast Shn3 3'UTR firefly luciferase, 24 h; inhibition, % at 12.5 µM; hit rate 0.52% among 360,000;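 active = mean inhibition of at least 75% with every replicate also reaching 75%; inconclusive = mean inhibition at least 75% but some replicate below; inactive = mean inhibition below 75%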;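 also: 0% = median of neutral control wells and 100% = pilot-screen positive control compound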
Starred values were filed as active, the others as inactive; u = inconclusive; x = no result given.

SMILES	Peg3 promoter	MITF TRPM1 inh	CF NFkB inh	EBV LMP1 NFkB	KKLEB cytotox	Shn3 3UTR inh
CCSCCc1nnc(NC(=O)Nc2cccc(C(F)(F)F)c2)s1	11	67*	70*	5	-56*	43
CC1Sc2ccc(S(=O)(=O)N3CCC(C(=O)Nc4ccc(Cl)cc4)CC3)cc2NC1=O (stereo not drawn)	14	19	19	31	-4	89*
CN1CCN(c2cc(CNC[C@H]3O[C@@H](n4cnc5c(=O)[nH]c(N)nc54)[C@H](O)[C@@H]3O)ccc2F)CC1	25	x	-6	x	9	-12
CC1(Oc2ccccc2-c2ccn[nH]2)CCN(Cc2ccc(OC(F)(F)F)cc2)C1 (stereo not drawn)	6	x	-27	x	-2	37
CCCOc1ccc(/C(CC)=N/NC(=O)C2(C)CC2(Br)Br)cc1 (stereo not drawn)	9	-11	34	-1	-52*	-26
Nc1nonc1-n1nnc(C(=O)N/N=C/c2cc(Cl)ccc2O)c1CN1CCCCCC1	54*	27	5	13	-15	66
Nc1ccc(-c2cc3ccccc3oc2=O)cc1	38	94*	13	58*	-5	77
Cc1cc(C)nc(Nc2cccc(Cl)c2)n1	-48	-42	9	0	-10	-7
CCN(CC)CCNc1ccc(C)c2sc3ccc(O)cc3c(=O)c12	98*	85*	-171	38	5	30
CN1CCN(c2cc3c(c4c2[nH]c2ccccc24)C(=O)CC(C)(C)C3)CC1	107*	5	22	-22	-30	-3
O=C(C1CCCCC1)N1C[C@@H](O)[C@H](n2cc(-c3ccc(F)cc3)nn2)C[C@@H]1c1ccc(Cl)cc1	19	x	6	-5	-7	12
COc1cc2c(O)c3c(c(-c4ccc5c(c4)OCO5)c2cc1OC)C(=O)OC3	81*	27	76*	-241	-73*	80
CC12CCC(C)(c3nc4ccccc4nc31)C2(C)C	-10	-4	-20	2	4	-9
CSC(=S)NN=C(C)c1cccc(C)n1	35	74*	76*	5	-10	93*
Cc1[nH]c2ccccc2c1C1=CC(=O)C=CC1=O	76*	56	74*	-8	-13	66
CCCCCCCC[n+]1cccc2c3ccccc3ccc21	54*	86*	38	33	-27	80
Cc1ccc(C2=NN(C(=O)CCl)C(c3ccco3)C2)o1 (stereo not drawn)	69*	59	27	21	-17	-8
N#CCc1ccccc1C(=O)OCC(=O)N(Cc1ccccc1)Cc1ccccc1	21	1	16	0	-16	-3
O=C(O)c1ccccc1Nc1cc(Cl)c2nonc2c1[N+](=O)[O-]	14	10	-12	1	1	-2
O=CC1=C(c2ccccc2)Oc2ccccc2O1	98*	12	37	4	-5	4
O=C(c1ccccc1)C(CCc1ccccn1)CCc1ccccn1	-151	-34	-27	-16	4	-23
CC(=O)OCC(=O)[C@H]1CC[C@H]2[C@@H]3CCC4=CC(=O)CC[C@]4(C)[C@H]3CC[C@]12C	15	7	14	1	12	-63
S=C(NCCC(c1ccccc1)c1ccccc1)Nc1ccc(Cl)cc1	55*	5	7	1	-2	-3
CCCCCCCCCn1c2c(c(=N)c3c1CCC3)CCC2	66*	78*	55*	37	-62*	65
CS(=O)(=O)n1c2ccccc2c(=O)n1-c1ccccc1CCl	-52	x	8	x	1	11
SMILES	Peg3 promoter	MITF TRPM1 inh	CF NFkB inh	EBV LMP1 NFkB	KKLEB cytotox	Shn3 3UTR inh
O=C(CN1CCN(C(=O)C2CCN(C(=O)/C=C/c3ccccc3)CC2)CC1)Nc1ccc(F)cc1	-12	-6	-31	5	14	5
COc1ccc(CNc2nc3ccccc3n2CCN2CCCCC2)cc1	4	-9	4	7	-13	38
COc1ccc(-c2c(C#N)c(N)nc(Sc3ccc(Cl)cc3)c2C#N)cc1	41	16	33	-45	-32	-4
NC(=O)CC[C@H](NC(=O)c1ccc(F)cc1)C(=O)N1CCN(Cc2ccc3c(c2)OCO3)CC1	12	-11	-26	0	-10	4
O=C1NC(=O)C(=CC=Cc2ccccc2)S1	-198	x	-8	-32	-17	-27
COc1ccc(CN=C(Nc2ccccc2)SC2CC(=O)NC2=O)cc1 (stereo not drawn)	11	-9	5	-4	-9	-3
CC1(C(=O)Nc2cccc3cccnc23)CCN1C(=O)CC1CC1 (stereo not drawn)	-24	x	-12	x	-8	25
CCOc1ccc(C)cc1-n1nc2ccccc2n1	-29	-33	2	-38	2	-53
COc1ccc(OCC(O)CNCCOc2ccccc2OC)c(C(C)(C)C)c1 (stereo not drawn)	63*	-3	12	4	2	84
COC(=O)C1CCN(C2CN(Cc3ccc(F)cc3)S(=O)(=O)C2)CC1 (stereo not drawn)	-13	x	-32	x	20	-22
O=C(Nc1ccc(OCC(F)(F)C(F)F)c(C(F)(F)F)c1)c1ccccc1O	-60	63*	50	23	-51*	79
Cc1csc(NC(=O)c2cc3c(s2)CCCC3)n1	-40	5	-5	8	-29	25
C[C@@H](NC(=O)Cn1ccc(NC(=O)OCc2ccccc2)nc1=O)c1cccc2ccccc12	13	2	-12	4	16	-4
C=CC[C@@H](CC(=O)N(CCO)Cc1ccccc1)C(=O)N[C@H](COC(=O)[C@@H](CC=C)Cc1ccc(F)cc1)Cc1c[nH]c2ccccc12	55*	-3	19	-4	-25	7
O=[N+]([O-])c1cc(S(=O)(=O)NCCCN2CCOCC2)ccc1Cl	28	5	13	-11	-1	-17
O=C1c2cccc(NCCCNCCO)c2C(=O)c2cccc(NCCCNCCO)c21	109*	86*	-34	25	-4	-49
Cc1ccc(NC(=S)Nc2cccc(S(=O)(=O)Nc3c(C)n(C)n(-c4ccccc4)c3=O)c2)cc1	-42	3	-8	69*	10	-16
Cc1c(CCO)c(=O)n2n1CCCC2	-8	-2	11	52*	1	-20
Cn1cc(C(=O)N/N=C/c2ccc(Br)c([N+](=O)[O-])c2)c2ccccc21	52*	x	-2	x	8	1
N/C(=N\OC(=O)c1ccc2ccccc2c1)c1ccccn1	111*	36	19	56*	-68*	66
CC(C)C1CC(CCNCc2ccc3c(c2)OCO3)(c2ccccc2)CCO1 (stereo not drawn)	-22	-15	7	-3	-7	15
